# Tested on: EPHA1
# Conditions: concentration: 1 μM,replicates: in singlicate; n = 1
# 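Note: KINOMEscan kinase panel screen.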
row,SMILES,%Inh
1,CNC(=O)c1ccccc1Nc1nc(Nc2cccc(CS(C)(=O)=O)c2)ncc1C.O=CO [GSK1520489],99.6%
2,O=C(Nc1n[nH]c2cc(-c3ccco3)ccc12)C1CC1 [SB-737447],0%
3,CSc1nccc(-c2c(-c3ccc(F)cc3)ncn2CCCN2CCOCC2)n1.Cl [SB-217146],0%
4,COc1cccc(CNC(=O)NC2CCN(c3ccnc(Nc4cc(OC)c(OC)c(OC)c4)n3)C2)c1 (centres unmarked) [GSK1379765],11%
5,Cn1cc(-c2cccc3c(N)c(C(N)=O)nnc23)cn1,0%
6,Cc1ccc(Nc2ccnc(Nc3ccc4c(c3)CS(=O)(=O)C4)n2)cc1O.Cl [GW579362],91.3%
7,CC(C(=O)NC1CCN(c2ccnc(Nc3ccc(F)cc3)n2)C1)c1ccc(Cl)cc1 (centres unmarked) [GSK1379713],0%
8,COc1cc2c(Nc3ccc(NC(=O)c4ccccc4)cc3)ncnc2cc1OCCCN1CCOCC1 [GSK301329],3%
9,N#Cc1cccc(C(=O)NC2CCN(c3ccnc(Nc4ccc(F)cc4)n3)C2)c1 (centres unmarked) [GSK1379708],1%
10,CN1CCN(CCCNc2nccc(-c3c(-c4ccc(F)cc4)nn4cc(C(N)=O)ccc34)n2)CC1 [GW622475],51%
11,O=C(Nc1cccc(C(F)(F)F)c1)c1cccc(Oc2ccc3nccn3n2)c1,7%
12,COC(=O)Nc1nc2cc(Oc3ccc(NC(=O)Nc4cc(C(F)(F)F)ccc4Cl)cc3)ccc2[nH]1.Cl [GW697465],91%
13,Cn1ccc2ncnc(Oc3ccc(NC(=O)Nc4ccnc(C(F)(F)F)c4)c(Cl)c3)c21,0%
14,Cc1cccc2c(-c3ccncc3)c(-c3ccc(F)cc3)nn12.Cl [GW461487],3%
15,COc1cccc(C2=C(Nc3cccc(Cl)c3)C(=O)NC2=O)c1 [SB-341556],18%
16,OCCn1cc(-c2cnc3nnn(Cc4ccc5ncccc5c4)c3n2)cn1,0%
17,CC(=O)c1c(-c2ccncc2)[nH]c(-c2ccncc2)c1C [GW493036],19%
18,Cn1ccc2ncnc(Oc3ccc(NC(=O)Nc4cncc(C(F)(F)F)c4)c(Cl)c3)c21,17%
19,O=c1[nH]cc(-c2ccc(O)cc2)c2sc(-c3ccncc3)cc12 [GSK1033723],8%

row,SMILES,%Inh
1,COC(=O)c1cccc(NC(=O)NC2CCN(c3ccnc(NCc4ccc(F)cc4)n3)CC2)c1 [GSK1379860],0%
2,Cn1ccc2ncnc(Oc3ccc(NC(=O)Nc4cccc(C(F)(F)F)c4)c(F)c3)c21,51%
3,Cl.c1ccc(Oc2ccc(Nc3ccnc4cc(-c5ccc(CN6CCNCC6)o5)ccc34)cc2)nc1 [GW567142],77%
4,CS(=O)(=O)c1cccc(CNc2nc(Nc3ccc4c(c3)[C@@H]3C[C@@H]4CNC3=O)ncc2C(F)(F)F)c1,12%
5,C[C@@H](Oc1cc(-n2cnc3ccc(-c4ccncc4)cc32)sc1C(N)=O)c1ccccc1Cl [GSK483724],17%
6,CCOC(=O)N1CCC(n2cnc(-c3ccc(F)cc3)c2-c2ccnc(N)n2)CC1 [SB-219952],9%
7,Cn1ccc2ncnc(Oc3ccc(NC(=O)Nc4cc(C(C)(C)C)on4)c(Cl)c3)c21,71%
8,Cc1n[nH]c2cc(Nc3ccnc(Nc4cccc(CN5CCOCC5)c4)n3)ccc12 [GW682569],52%
9,NC(=O)c1ccc(-c2cc3ncnc(SCC(=O)O)c3s2)cc1,0%
10,Cc1ccc(CC(=O)N2CCc3cc(-c4cn(C)c5ncnc(N)c45)ccc32)cc1 [GSK2634758],0%
11,COc1ccc(Nc2nccc(N3CCC(NC(=O)c4cccc(C#N)c4)C3)n2)cc1 (centres unmarked) [GSK1379730],27%
12,Cn1ccc2ncnc(Oc3ccc(NC(=O)Nc4cccc(C(F)(F)F)c4)c(Cl)c3)c21,54%
13,O=C(Nc1ccccc1)c1cccc(Oc2ccc3nccn3n2)c1,7%
14,Cn1ccc2ncnc(Oc3ccc(NC(=O)Nc4cnn(C(C)(C)C)c4)c(Cl)c3)c21,0%
15,CCn1c(-c2nonc2N)nc2cncc(CNC3CCNCC3)c21.Cl [SB-747651],6%
16,COc1cc2nccc(Nc3ccc(Oc4ccccc4)cc3)c2cc1OC.Cl [GI261656],0%
17,Cl.Cl.NC[C@H](CC1CCCCC1)NC(=O)c1ccc(-c2ccnc3[nH]ccc23)s1 [GSK1581428],7%
18,Cc1cccc(-c2nc(Nc3ccncc3)c3sccc3n2)n1 [GW869641],0%

# Tested on: EPHA2
# Conditions: concentration: 1 μM,replicates: in singlicate; n = 1
row,SMILES,%Inh
1,CNC(=O)c1ccccc1Nc1nc(Nc2cccc(CS(C)(=O)=O)c2)ncc1C.O=CO [GSK1520489],99.1%
2,O=C(Nc1n[nH]c2cc(-c3ccco3)ccc12)C1CC1 [SB-737447],10%
3,CSc1nccc(-c2c(-c3ccc(F)cc3)ncn2CCCN2CCOCC2)n1.Cl [SB-217146],0%
4,COc1cccc(CNC(=O)NC2CCN(c3ccnc(Nc4cc(OC)c(OC)c(OC)c4)n3)C2)c1 (centres unmarked) [GSK1379765],30%
5,Cn1cc(-c2cccc3c(N)c(C(N)=O)nnc23)cn1,0%
6,Cc1ccc(Nc2ccnc(Nc3ccc4c(c3)CS(=O)(=O)C4)n2)cc1O.Cl [GW579362],83%
7,CC(C(=O)NC1CCN(c2ccnc(Nc3ccc(F)cc3)n2)C1)c1ccc(Cl)cc1 (centres unmarked) [GSK1379713],14%
8,COc1cc2c(Nc3ccc(NC(=O)c4ccccc4)cc3)ncnc2cc1OCCCN1CCOCC1 [GSK301329],4%
9,N#Cc1cccc(C(=O)NC2CCN(c3ccnc(Nc4ccc(F)cc4)n3)C2)c1 (centres unmarked) [GSK1379708],0%
10,CN1CCN(CCCNc2nccc(-c3c(-c4ccc(F)cc4)nn4cc(C(N)=O)ccc34)n2)CC1 [GW622475],28%
11,O=C(Nc1cccc(C(F)(F)F)c1)c1cccc(Oc2ccc3nccn3n2)c1,42%
12,COC(=O)Nc1nc2cc(Oc3ccc(NC(=O)Nc4cc(C(F)(F)F)ccc4Cl)cc3)ccc2[nH]1.Cl [GW697465],96.2%
13,Cn1ccc2ncnc(Oc3ccc(NC(=O)Nc4ccnc(C(F)(F)F)c4)c(Cl)c3)c21,0%
14,Cc1cccc2c(-c3ccncc3)c(-c3ccc(F)cc3)nn12.Cl [GW461487],5%
15,COc1cccc(C2=C(Nc3cccc(Cl)c3)C(=O)NC2=O)c1 [SB-341556],19%
16,OCCn1cc(-c2cnc3nnn(Cc4ccc5ncccc5c4)c3n2)cn1,0%
17,CC(=O)c1c(-c2ccncc2)[nH]c(-c2ccncc2)c1C [GW493036],6%
18,Cn1ccc2ncnc(Oc3ccc(NC(=O)Nc4cncc(C(F)(F)F)c4)c(Cl)c3)c21,81%
19,O=c1[nH]cc(-c2ccc(O)cc2)c2sc(-c3ccncc3)cc12 [GSK1033723],10%

row,SMILES,%Inh
1,COC(=O)c1cccc(NC(=O)NC2CCN(c3ccnc(NCc4ccc(F)cc4)n3)CC2)c1 [GSK1379860],10%
2,Cn1ccc2ncnc(Oc3ccc(NC(=O)Nc4cccc(C(F)(F)F)c4)c(F)c3)c21,94.6%
3,Cl.c1ccc(Oc2ccc(Nc3ccnc4cc(-c5ccc(CN6CCNCC6)o5)ccc34)cc2)nc1 [GW567142],0%
4,CS(=O)(=O)c1cccc(CNc2nc(Nc3ccc4c(c3)[C@@H]3C[C@@H]4CNC3=O)ncc2C(F)(F)F)c1,2%
5,C[C@@H](Oc1cc(-n2cnc3ccc(-c4ccncc4)cc32)sc1C(N)=O)c1ccccc1Cl [GSK483724],19%
6,CCOC(=O)N1CCC(n2cnc(-c3ccc(F)cc3)c2-c2ccnc(N)n2)CC1 [SB-219952],13%
7,Cn1ccc2ncnc(Oc3ccc(NC(=O)Nc4cc(C(C)(C)C)on4)c(Cl)c3)c21,85%
8,Cc1n[nH]c2cc(Nc3ccnc(Nc4cccc(CN5CCOCC5)c4)n3)ccc12 [GW682569],14%
9,NC(=O)c1ccc(-c2cc3ncnc(SCC(=O)O)c3s2)cc1,0%
10,Cc1ccc(CC(=O)N2CCc3cc(-c4cn(C)c5ncnc(N)c45)ccc32)cc1 [GSK2634758],2%
11,COc1ccc(Nc2nccc(N3CCC(NC(=O)c4cccc(C#N)c4)C3)n2)cc1 (centres unmarked) [GSK1379730],0%
12,Cn1ccc2ncnc(Oc3ccc(NC(=O)Nc4cccc(C(F)(F)F)c4)c(Cl)c3)c21,94.5%
13,O=C(Nc1ccccc1)c1cccc(Oc2ccc3nccn3n2)c1,19%
14,Cn1ccc2ncnc(Oc3ccc(NC(=O)Nc4cnn(C(C)(C)C)c4)c(Cl)c3)c21,22%
15,CCn1c(-c2nonc2N)nc2cncc(CNC3CCNCC3)c21.Cl [SB-747651],0%
16,COc1cc2nccc(Nc3ccc(Oc4ccccc4)cc3)c2cc1OC.Cl [GI261656],5%
17,Cl.Cl.NC[C@H](CC1CCCCC1)NC(=O)c1ccc(-c2ccnc3[nH]ccc23)s1 [GSK1581428],0%
18,Cc1cccc(-c2nc(Nc3ccncc3)c3sccc3n2)n1 [GW869641],0%

# Reference: publication PMC5540273 (PLoS ONE, 2017)
